Results taken from PubChem BioAssay AID431 (Sanford-Burnham Center for Chemical Genomics, 2006).
The whole screen tested about 63,000 compounds, of which about 1,100 (1.7%) were called active. Only a selection was taken, and actives are over-represented in it overall. Entries with a potency or affinity are not part of this list. A number with no mark means an inactive call.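 The calls were made as follows: active = compounds whose percent cytotoxicity in the single-dose primary screen, scaled between solvent and toxic-drug controls, exceeds 50; inactive = the rest.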

Test: viability loss of HPDE-C7K cells – cell-based, fluorescence, HTS, primary screen (AID 431);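 also: 0% = DMSO solvent wells and 100% = doxorubicin-treated wells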
Conditions: HPDE-C7K KRASV12 cells, Alamar Blue viability, 48 h; at 10 µM; stronger effect = higher value

In order of rising cytotoxicity:
1. CN1CCN(S(=O)(=O)c2ccc(NC(=O)c3cccc(S(=O)(=O)N4CCCC4)c3)cc2)CC1  -54.2%
2. COc1ccc(C(=O)CSc2nnc(-c3ccoc3C)n2CC2CCCO2)cc1 (stereo not drawn)  -33%
3. COc1ccc(S(=O)(=O)N2CCN(c3ncnc4c(-c5ccccc5)nsc34)CC2)cc1  -20.8%
4. Cc1cc(C)c(S(N)(=O)=O)c(C)c1-n1cnnn1  -18.5%
5. COc1cccc(CNc2nc3ccccc3n2CCN2CCCCC2)c1  -17.7%
6. Cc1nc2c(-c3ccccc3)c(C)nn2c(C)c1CCC(=O)N1CCOCC1  -17%
7. CC(=O)NC1(C(F)(F)F)C(=O)Nc2c1c(=O)[nH]c(=O)n2Cc1ccco1 (stereo not drawn)  -16.1%
8. CCOC(=O)C(NC(=O)c1ccccc1)=C1C=C(C)OC(C)=C1  -13.9%
9. CCOc1ccccc1N(CC(=O)NCc1ccc(OC)cc1)S(C)(=O)=O  -11.2%
10. c1ccc(Nc2ncnc3c2oc2ccccc23)cc1  -10%
11. CN(Cc1ccccc1)C(=O)CCCn1c(=O)[nH]c2cc(Cl)ccc2c1=O  -8.5%
12. C=CCNC(=O)c1c(N)n(-c2ccc3c(c2)OCO3)c2nc3ccccc3nc12  -6.4%
13. COc1ccc(OC)c(S(=O)(=O)NCc2cn3c(C)csc3n2)c1  -5.8%
14. COc1ccc(-n2nnc3c(=O)n(CC(=O)NCC4CCCO4)cnc32)cc1 (stereo not drawn)  -5%
15. Nc1c(C(=O)N2CCCCC2)sc(=S)n1-c1ccccc1  -4.9%
16. c1ccc(CN2CCN(c3ncnc4nc[nH]c34)CC2)cc1  -3.8%
17. c1ccc2c(c1)[nH]c1c(N3CCOCC3)ncnc12  -3.2%
18. c1ccc2c(c1)oc1c(NCCN3CCOCC3)ncnc12  -2.7%
19. COCCN(C(=O)CCC(=O)Nc1cccnc1)C(C(=O)NC1CCCCC1)c1ccccc1 (stereo not drawn)  -2.1%
20. Cn1c(N)c(C(=O)NCc2ccccc2)sc1=S  -2%
21. COc1cccc(C2/C(=C(\O)c3c(C)nc4c(C)cccn34)C(=O)C(=O)N2CCCN(C)C)c1OC (stereo not drawn)  -1.4%
22. COCCNC(=O)CN1CCC(NC(=O)Nc2ccccc2)CC1  -1%
23. CCOC(=O)Cc1nn2c(=O)cc(C)nc2s1  -0.8%
24. N#CC(C(=O)NC1CCCCC1)c1nc2ccccc2nc1N1CCCCC1 (stereo not drawn)  -0.2%
25. CCOC(=O)c1ccc(NC(=O)c2nn(CC)cc2Br)cc1  0.8%
26. CCOC(=O)CSC1=C(C#N)C(c2ccccc2C)C2=C(CCCC2=O)N1 (stereo not drawn)  0.9%
27. CCOC(=O)c1[nH]c2ccc(OCC)cc2c1NC(=O)CN1CCN(c2ccccn2)CC1  0.9%
28. O=C(NCc1ccc2c(c1)OCO2)c1nnc(Cc2ccc(Cl)cc2)o1  1.6%
29. CSC1=NCCN1C(=O)Cc1ccc(Cl)cc1  3.5%
30. O=C(NCc1ccc2c(c1)OCO2)c1cccc(Cl)c1  3.6%
31. CC(=O)NCCCc1c[nH]c2ccc(Cl)cc12  5.3%
32. Cc1nonc1NC(=O)Nc1cccnc1  5.4%
33. CSc1nnc(Cn2c(=O)sc3ccccc32)n1C  6.8%
34. C=CCn1c(N)c(C(=O)OCCC)c2nc3ccccc3nc21  7.1%
35. O=C(NCc1ccc(Cl)cc1)c1ccc(COCC(F)(F)F)o1  7.2%
36. C=CCNC(=O)c1c(N)n(-c2cccc(S(N)(=O)=O)c2)c2nc3ccccc3nc12  8.3%
37. COC(=O)C1=C(C)N=c2s/c(=C/c3ccoc3)c(=O)n2C1c1ccccc1 (stereo not drawn)  8.9%
38. CCCCOC(=O)c1ccc(NC(=O)c2cnccn2)cc1  10.3%
39. COC(=O)Nc1ccc(S(=O)(=O)N2CCN(C)CC2)cc1  10.6%
40. COc1ccc(-n2nnnc2SCC(=O)Nc2cccc(NC(C)=O)c2)cc1OC  11.1%
41. Cc1cc(C)c(C#N)c(Nc2ccc3c(c2)OCCO3)n1  11.2%
42. COc1ccc(-c2nsc3c(N4CCCC4)ncnc23)cc1  11.5%
43. O=C(CSc1nnnn1-c1ccc2c(c1)CCC2)NCc1cccs1  13.2%
44. O=C(c1cccc(-c2nnc(-c3ccccc3)o2)c1)N1CCCCC1  14%
45. CCn1c(NC2CCCCC2)nc2ccccc21  15.1%
46. CCOc1ccc(N2CC(C(=O)Nc3cccc(C)c3C)CC2=O)cc1 (stereo not drawn)  15.6%
47. Cc1ccc2[nH]c3c(N4CCOCC4)ncnc3c2c1  16.2%
48. CCOC(=O)N1CCN(c2ncnc3c2[nH]c2ccc(OC)cc23)CC1  18.4%
49. c1ccc2c(c1)[nH]c1c(N3CCCC3)ncnc12  20%
50. O=C(c1ccco1)N1CCN(c2ncnc3c2[nH]c2ccccc23)CC1  21.1%
51. c1ccc2c(c1)[nH]c1c(N3CCC4(CC3)OCCO4)ncnc12  23.3%
52. C=CCn1c(N)c(C(=O)OC(C)CC)c2nc3ccccc3nc21 (stereo not drawn)  24.5%
53. Cc1ccc2[nH]c3c(N4CCCCCC4)ncnc3c2c1  30.4%
54. c1ccc2c(c1)[nH]c1c(N3CCSCC3)ncnc12  44.2%

For `Cc1ccc2c(c1)[nH]c1c(N3CCN(Cc4ccccc4)CC3)ncnc12`, the cytotoxicity was 107% (active).
For `c1ccc(CN2CCN(c3ncnc4c3[nH]c3ccccc34)CC2)cc1`, the cytotoxicity was 119% (active).
With `OC1(c2cccc(C(F)(F)F)c2)CCN(c2ncnc3c2[nH]c2ccccc23)CC1` the cytotoxicity was 124% (active).
For `CCOc1ccc2[nH]c3c(N4CCN(c5ccccn5)CC4)ncnc3c2c1`, the cytotoxicity was 77.1% (active).
In the case of `COc1ccc(-c2nsc3c(N4CCN(S(=O)(=O)c5ccccc5)CC4)ncnc23)cc1`, the cytotoxicity is reported as 56.4% (active).
With `O=C(NCc1ccc2c(c1)OCO2)c1ccc(-c2ccc(Cl)cc2)o1` the cytotoxicity was 61.3% (active).
For `CN1CCN(S(=O)(=O)c2ccc(NC(=O)Nc3cccc(Cl)c3)cc2)CC1`, the cytotoxicity was 53% (active).
For `C=CCn1c(N)c(C(=O)Nc2ccccc2)c2nc3ccccc3nc21`, the cytotoxicity was 60.6% (active).
With `C=CCn1c(N)c(C(=O)OC(C)(C)C)c2nc3ccccc3nc21` the cytotoxicity was 62.9% (active).
